# Data: ChEMBL document CHEMBL3433997, “St. Jude Leishmania screening dataset” (2016)
# Legend:
# Format in all cases: functional
# [1] = molecular target: Solute carrier family 2, facilitated glucose transporter member 1 (Homo sapiens) (UniProt P11166); test: ST_JUDE_LEISH: Cytotoxicity at 2uM final concentration against transgenic Leishmania Mexicana promastigotes LmGLUT1 that are glucose transport deficient and complemented with the human glucose transporter GLUT1. Activity is measured by DNA content using SYBR green in vitro
# Chain of Solute carrier family 2, facilitated glucose transporter member 1 (Homo sapiens) (P11166 whole entry): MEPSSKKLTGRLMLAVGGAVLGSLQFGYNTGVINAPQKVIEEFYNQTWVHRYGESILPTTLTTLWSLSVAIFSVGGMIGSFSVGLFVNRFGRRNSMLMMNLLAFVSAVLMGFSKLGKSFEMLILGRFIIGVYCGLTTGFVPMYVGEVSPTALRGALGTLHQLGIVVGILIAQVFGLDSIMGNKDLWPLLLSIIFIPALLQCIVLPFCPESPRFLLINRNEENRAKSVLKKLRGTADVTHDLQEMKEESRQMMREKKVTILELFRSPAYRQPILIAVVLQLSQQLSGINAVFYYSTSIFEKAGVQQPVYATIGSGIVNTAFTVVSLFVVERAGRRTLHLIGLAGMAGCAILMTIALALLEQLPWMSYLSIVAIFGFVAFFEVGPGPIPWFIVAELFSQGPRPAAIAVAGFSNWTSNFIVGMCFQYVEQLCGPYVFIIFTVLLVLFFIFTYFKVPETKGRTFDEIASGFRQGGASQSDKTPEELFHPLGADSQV
# [2] = molecular target: Hexose transporter 1 (Plasmodium falciparum) (UniProt O97467); test: ST_JUDE_LEISH: Cytotoxicity at 2uM final concentration against transgenic Leishmania Mexicana promastigotes LmPfHT that are glucose transport deficient and complemented with the Plasmodium falciparum hexose transporter. Activity is measured by DNA content using SYBR green in vitro
# [3] = molecular target: Glucose transporter (Leishmania mexicana) (UniProt O61059); test: ST_JUDE_LEISH: Cytotoxicity at 2uM final concentration against transgenic Leishmania Mexicana promastigotes LmGT2 that are glucose transport deficient and complemented with the L. Mexicana glucose transporter 2. Activity is measured by DNA content using SYBR green in vitro
structure (smiles),measurement,setting,value
COc1ccccc1-c1csc(C(=O)NCC2CCN(Cc3ccc(C(C)C)cc3)C2)c1 (stereo not given),inhibition,[1],-1.65%
same,inhibition,[2],-2.5%
same,inhibition,[3],-1.65%
CCCCCC(=O)NCC(NCCCNc1cc(=O)c2ccccc2[nH]1)c1cc(Br)cc(Br)c1 (stereo not given),inhibition,[1],5.16%
same,inhibition,[2],2.44%
same,inhibition,[3],5.39%
CC(C)(C)[C@@H](Nc1ccc(C#N)c2ccccc12)C(=O)NC1(Cc2ccc(O)cc2)CCCC1,inhibition,[1],0.1%
same,inhibition,[2],-0.5%
same,inhibition,[3],0.41%
COc1cccc(-c2ccc3c(-c4cccc(S(C)(=O)=O)c4)cnc(N)c3c2)c1,inhibition,[1],8.21%
same,inhibition,[2],5.42%
same,inhibition,[3],2.21%
COc1ccc2nccc([C@@H](O)CN3CCC(NCCOc4cccc(C(F)(F)F)c4)CC3)c2c1,inhibition,[1],9.63%
same,inhibition,[2],12.5%
same,inhibition,[3],0.73%
Cc1cccc2nc(-c3ccc(-c4ccc(CN5CCCCC5CO)cc4)cc3)[nH]c12 (stereo not given),inhibition,[1],27.8%
same,inhibition,[2],31.6%
same,inhibition,[3],19.5%
COc1cc2c(cc1OC)C(C)(C)CN1Cc3c(c(CO)c(OC)c(OC)c3OC)CC21 (stereo not given),inhibition,[1],4.54%
same,inhibition,[2],3.72%
same,inhibition,[3],4.31%
Cc1ccc2[nH]c(Nc3ccc(Nc4nc5cc(C)ccc5[nH]4)c(C)c3)nc2c1,inhibition,[1],0.87%
same,inhibition,[2],2.18%
same,inhibition,[3],0.88%
CCCCCN1CCCC(CNS(=O)(=O)c2ccc(C(=O)Nc3ccc(C(F)(F)F)cc3)cc2)C1 (stereo not given),inhibition,[1],-1.01%
same,inhibition,[2],-0.37%
same,inhibition,[3],-0.42%
CN1CCN(Cc2ccc(-c3cc4nccc(Nc5ccc(Oc6ccccc6)cc5)c4cc3Cl)o2)CC1,inhibition,[1],1.96%
same,inhibition,[2],2.5%
same,inhibition,[3],2.69%
COc1cc(NC(=O)/C=C/c2ccccc2OC(F)(F)F)cc(OCCN2CCC(O)(c3ccccc3)CC2)c1,inhibition,[1],7.57%
same,inhibition,[2],5.55%
same,inhibition,[3],5.81%
CC[C@@H]([C@@H](CC(C)C)C(=O)N[C@@H](CCCCNC(=O)OCc1ccccc1)C(=O)Nc1ccccn1)N(O)C=O,inhibition,[1],4.89%
same,inhibition,[2],4.71%
same,inhibition,[3],3.88%
O=C(Nc1cccc(-c2ccc(CN3CCC(O)CC3)cc2)c1)c1cccc(Cl)c1,inhibition,[1],3.01%
same,inhibition,[2],3.03%
same,inhibition,[3],2.17%
COc1ccc(C2CC(c3cccs3)=NN2C(=O)CNc2ccccc2F)cc1OC (stereo not given),inhibition,[1],2.69%
same,inhibition,[2],1.72%
same,inhibition,[3],2.76%
O=C(CSc1nc2ccccc2c(=O)n1CC1CCCO1)Nc1cc(C(F)(F)F)ccc1Cl (stereo not given),inhibition,[1],9.97%
same,inhibition,[2],9.45%
same,inhibition,[3],6.14%
O=C(NC1CC1)c1ccc(Cn2c(SCc3cccc([N+](=O)[O-])c3)nc3ccccc3c2=O)cc1,inhibition,[1],1.19%
same,inhibition,[2],0.54%
same,inhibition,[3],0.2%
COc1ccc(Nc2nc(N/N=C/c3cc(Br)ccc3O)nc(Nc3ccc([N+](=O)[O-])cc3)n2)cc1,inhibition,[1],0.02%
same,inhibition,[2],-2.54%
same,inhibition,[3],1.51%
Oc1ccc2nc(Nc3ccccc3)nc(NCCc3ccccc3)c2c1,inhibition,[1],7.22%
same,inhibition,[2],6%
same,inhibition,[3],5.72%
CCc1cccc2c(C#N)cn(CC(=O)Nc3ccc(OC)cc3)c12,inhibition,[1],0.84%
same,inhibition,[2],3.26%
same,inhibition,[3],1.27%
O=C(Nc1cccc(C(F)(F)F)c1)c1cccc(S(=O)(=O)NCC2CCCN2CC2CCCCC2)c1 (stereo not given),inhibition,[1],5.37%
same,inhibition,[2],3.21%
same,inhibition,[3],4.26%
CCCCN(CCCC)CCCCCCNc1c2ccccc2nc2ccccc12,inhibition,[1],28%
same,inhibition,[2],22.7%
same,inhibition,[3],18.2%
CC(=O)c1cccc(NC(=O)NC2CCN(c3ccnc(Nc4ccc(F)cc4)n3)C2)c1 (stereo not given),inhibition,[1],-1.36%
same,inhibition,[2],-0.93%
same,inhibition,[3],-0.03%
CN(C)c1ccc(OCCCCCCOc2ccccc2)cc1,inhibition,[1],1.32%
same,inhibition,[2],1.77%
same,inhibition,[3],1.98%
CN1CCN(CCCN(Cc2ccc(-c3cccc(CNCc4ccc5c(c4)OCO5)c3)cc2)C(=O)Nc2ccccc2)CC1,inhibition,[1],4.2%
same,inhibition,[2],4.92%
same,inhibition,[3],4.03%
CCN1CCC(N(Cc2ccc(-c3ccc(C(F)(F)F)cc3)cc2)C(=O)Cn2c(CCc3cccc(F)c3F)nc(=O)c3ccccc32)CC1,inhibition,[1],1.25%
same,inhibition,[2],2.57%
same,inhibition,[3],3.43%
CC(=O)N[C@H](C(=O)Nc1ccc(-c2cccc(-c3nc4cccc(C)c4[nH]3)c2)cc1)C(C)C,inhibition,[1],1.35%
same,inhibition,[2],3.2%
same,inhibition,[3],2.45%
COc1ccc(NC(=O)/C=C/c2ccccc2Cl)cc1OCCN1CCC(NCc2cccnc2)CC1,inhibition,[1],3.65%
same,inhibition,[2],2.5%
same,inhibition,[3],1.91%
COc1ccc(NC(=O)/C=C/c2ccccc2Cl)cc1OCCN1CCC(N2CCCCC2)CC1,inhibition,[1],7.74%
same,inhibition,[2],7.17%
same,inhibition,[3],7.17%
CC(C)N1CCN(C(CN2CCN(CCCOc3ccc4nonc4c3)CC2)c2ccc(F)cc2)CC1 (stereo not given),inhibition,[1],-0.47%
same,inhibition,[2],-1.18%
same,inhibition,[3],-1.91%
CCc1cc(COc2ccc(CNCCC(C)C)cc2I)c(OCc2ccccc2)c(COc2ccc(CNCCC(C)C)cc2I)c1,inhibition,[1],-0.25%
same,inhibition,[2],-3.29%
same,inhibition,[3],3.76%
c1ccc(C2CCC(N3CCC(N4CCN(c5ccccc5)CC4)CC3)CC2)cc1 (stereo not given),inhibition,[1],5.35%
same,inhibition,[2],7.92%
same,inhibition,[3],8.3%
Cc1cccc(C)c1CNc1nc(N2CCOCC2)cc2c(C)c(C)[nH]c12,inhibition,[1],3.7%
same,inhibition,[2],3.43%
same,inhibition,[3],4.38%
O=S(=O)(Nc1cccc(CCN2CCC(N3CCCCC3)CC2)c1)c1ccccc1C(F)(F)F,inhibition,[1],1.15%
same,inhibition,[2],0.31%
same,inhibition,[3],-2.06%
CN(C)C(=O)c1ccc(CN(Cc2ccc(OC(C)(C)C)cc2)Cc2ccc3c(c2)OCCO3)cc1,inhibition,[1],0.59%
same,inhibition,[2],2.04%
same,inhibition,[3],0.26%
c1ccc(CN2CCC(NCc3ccc(-c4cccc(CNC5CCCC5)c4)cc3)CC2)cc1,inhibition,[1],15.8%
same,inhibition,[2],8.03%
same,inhibition,[3],0.89%
O=c1cc(NCCCNCc2[nH]c3cc(Cl)cc(Cl)c3c2Cn2cccn2)[nH]c2ccccc12,inhibition,[1],0.47%
same,inhibition,[2],-1.31%
same,inhibition,[3],1.93%
Cc1ccc(CON2C(N)=NC(N)=NC23CCCCC3)c2ccccc12,inhibition,[1],3.13%
same,inhibition,[2],2.42%
same,inhibition,[3],4.18%
CCCC(CC)n1ccc2c3c(N)nc(N)nc3ccc21 (stereo not given),inhibition,[1],70.5%
same,inhibition,[2],76.3%
same,inhibition,[3],57.8%
COc1cc(C(=O)N2COCC(CCCN3CCC(N4CCCC4)CC3)(c3ccc(Cl)c(Cl)c3)C2)cc(OC)c1OC (stereo not given),inhibition,[1],3.3%
same,inhibition,[2],3.39%
same,inhibition,[3],3.67%
CN1CCN(CCCN(Cc2cccc(-c3cccc(CNCCc4ccccc4)c3)c2)C(=O)Nc2ccccc2)CC1,inhibition,[1],8.85%
same,inhibition,[2],9.55%
same,inhibition,[3],7.52%
CCOC(=O)CNCC(=O)c1ccc(OCc2ccccc2)cc1,inhibition,[1],1.94%
same,inhibition,[2],0.64%
same,inhibition,[3],2.44%
Cc1cccc2nc(-c3cccc(-c4cccc(NC(=O)c5cncn5C)c4)c3)[nH]c12,inhibition,[1],-0.07%
same,inhibition,[2],3.4%
same,inhibition,[3],4.6%
O=C(/C=C/c1ccc(Cl)cc1)NCCCCCN1CCC(C(=O)Nc2cccc(Cl)c2)CC1,inhibition,[1],2.16%
same,inhibition,[2],2.2%
same,inhibition,[3],0.58%
CCCc1ccc(S(=O)(=O)NC2CCN(C(=O)Nc3ccc(I)cc3)CC2)cc1,inhibition,[1],5.43%
same,inhibition,[2],5.51%
same,inhibition,[3],5.03%
O=C(NC1CCCCC1)c1csc(C2CCCN(C(=O)c3ccc(O)c(-c4cccc(C(F)(F)F)c4)c3)C2)n1 (stereo not given),inhibition,[1],0.87%
same,inhibition,[2],1.44%
same,inhibition,[3],-0.33%
CC(Cc1ccc(CN2CCN(Cc3ccccc3)CC2)cc1)NCC(O)c1cccc(C(F)(F)F)c1 (stereo not given),inhibition,[1],5.03%
same,inhibition,[2],4.18%
same,inhibition,[3],5.25%
CN(C)CCOc1cc(NC(=O)Nc2ccc3c(c2)CCCC3=O)ccc1I,inhibition,[1],5.03%
same,inhibition,[2],7.25%
same,inhibition,[3],4.5%
CC(C)(C)c1ccc(NC(=O)c2cccc(CN3CCCN(Cc4cccc(C#N)c4)CC3)c2)cc1,inhibition,[1],5.1%
same,inhibition,[2],1.26%
same,inhibition,[3],0.63%
CCCn1c(Sc2ccc(C#N)c([N+](=O)[O-])c2)nnc1-c1ccc(N(C)C)cc1,inhibition,[1],5.64%
same,inhibition,[2],4.8%
same,inhibition,[3],3.14%
CCN(CC)/C(=N/C(=N)Nc1ccc(Cl)c(Cl)c1)NCCCCCCN/C(=N\C(=N)Nc1ccc(Cl)c(Cl)c1)N(CC)CC,inhibition,[1],1.15%
same,inhibition,[2],-1.65%
same,inhibition,[3],-1.49%
Nc1cccc(CNCc2ccc(-c3ccc(-c4nc5cc(C(F)(F)F)ccc5[nH]4)s3)cc2)c1,inhibition,[1],2.29%
same,inhibition,[2],1.24%
same,inhibition,[3],0.65%
c1cc(CN2CCC(CCN3CCCCC3)CC2)cc(-c2csc(-c3nc4ccccc4[nH]3)c2)c1,inhibition,[1],7.93%
same,inhibition,[2],8.75%
same,inhibition,[3],4.01%
CCCC1N=C(N)N=C(N)N1c1cccc([N+](=O)[O-])c1 (stereo not given),inhibition,[1],1.33%
same,inhibition,[2],-0.09%
same,inhibition,[3],0.75%
Oc1cc2ccccc2cc1CNC1CCCCC1,inhibition,[1],1.31%
same,inhibition,[2],1.41%
same,inhibition,[3],1.5%
CC(C)Cc1nc2nc(N)nc(N)c2cc1C(C)C,inhibition,[1],1.84%
same,inhibition,[2],4.17%
same,inhibition,[3],1.5%
c1ccc(CN2CCC(Nc3ccc(-c4c[nH]nc4-c4ccccn4)nc3)CC2)cc1,inhibition,[1],4.32%
same,inhibition,[2],4.84%
same,inhibition,[3],4.12%
Cc1ccccc1N1CCN(c2ccc(C(=O)Nc3ccccc3)cc2)CC1,inhibition,[1],-0.27%
same,inhibition,[2],0.69%
same,inhibition,[3],1.33%
COc1ccc2c(=NN=CC=Cc3ccccc3)cc(C)[nH]c2c1,inhibition,[1],0.78%
same,inhibition,[2],4.29%
same,inhibition,[3],3.21%
Cc1cccc(-c2nc3cc(NC(=O)c4ccc([N+](=O)[O-])o4)ccc3o2)c1,inhibition,[1],6.53%
same,inhibition,[2],7.69%
same,inhibition,[3],2.04%
Cc1cccc2nc(-c3ccc(-c4ccc(CN5CCOCC5)cc4)cc3)[nH]c12,inhibition,[1],4.34%
same,inhibition,[2],3.46%
same,inhibition,[3],2.61%
O=C(Nc1ccc(C(=O)Oc2ccc3ccccc3c2)cc1)N[C@@H](Cc1ccc(O)cc1)C(=O)NC1CCN(Cc2ccc(O)cc2)C1 (stereo not given in full),inhibition,[1],0.75%
same,inhibition,[2],-0.55%
same,inhibition,[3],-2.23%
Cc1cc(N2CCCC2)nc(Nc2ccc(NC(=O)c3ccccc3F)cc2)n1,inhibition,[1],1.09%
same,inhibition,[2],2.77%
same,inhibition,[3],-0.95%
CC(C)CN1CCC(COc2ccc3ncn(-c4cc(O[C@H](C)c5ccccc5C(F)(F)F)c(C(N)=O)s4)c3c2)CC1,inhibition,[1],77.7%
same,inhibition,[2],74.7%
same,inhibition,[3],60.6%
O=C(Nc1cc(F)cc(F)c1)N[C@H]1CCN(CCCCCNC(=O)C2CC2c2ccc(Cl)c(Cl)c2)C1 (stereo not given in full),inhibition,[1],-0.04%
same,inhibition,[2],0.55%
same,inhibition,[3],-1.55%
CCC(CC)(Cc1ccccc1)NC(=O)[C@H](CC1CCCCC1)Nc1ccc(C#N)c2ccccc12,inhibition,[1],-1.5%
same,inhibition,[2],-0.75%
same,inhibition,[3],-0.23%
CCc1nc(N)nc(N)c1CCCOc1ccccc1Cl,inhibition,[1],3.15%
same,inhibition,[2],2.69%
same,inhibition,[3],-0.4%
N#CCCN1CCN(Cc2ccc(-c3ccc(-c4nc5cc(F)ccc5[nH]4)s3)cc2)CC1,inhibition,[1],5.49%
same,inhibition,[2],0.84%
same,inhibition,[3],4.14%
COc1ccc(NC(=O)/C=C/c2ccc(Oc3ccccc3Cl)c([N+](=O)[O-])c2)cc1OCCN(C(C)C)C(C)C,inhibition,[1],-0.7%
same,inhibition,[2],-0.91%
same,inhibition,[3],-1.59%
COc1ccc(F)cc1-c1ccc(C(=O)N2CCCN(c3ccc(C#N)cn3)CC2)cc1,inhibition,[1],0.86%
same,inhibition,[2],0.21%
same,inhibition,[3],-5.82%
CNCCNCc1cccc(-c2cccc(-c3nc4cccc(C)c4[nH]3)c2)c1,inhibition,[1],0.8%
same,inhibition,[2],2.47%
same,inhibition,[3],0.35%
